# Screens deposited in PubChem by Sanford-Burnham Center for Chemical Genomics.
# Shown are actives, neighbours in structure and some others; about 1.5% of the full set was active somewhere.
# NadD inh = inhibitors of Staphylococcus aureus NadD | purified NadD enzyme, colorimetric absorbance read-out | inhibition, % at 20 µM | hit rate 0.78% among 360,000 | AID 602399; in the data active = inhibition above about 26%
# Neddyl block = inhibitors of human cullin neddylation; hit rate 0.58% among 360,000; P61081+Q13564; TR-FRET cullin neddylation, biochemical; inhibition, % at 25 µM; in the data active = inhibition above about 36%
# GC-A act = GC-A (human) enzyme activation; HEK293 GC-A cells, cGMP TR-FRET, EC30 ANP; 0% at EC30 ANP, 100% saturating ANP; P16066; activation, % at 10 µM; AID 1671463; hit rate 0.14% among 370,000; in the data active = activation above about 40%
# NPR2 activator = GC-B (human) receptor activation; P20594; HEK293-GC-B cells, CNP EC30, cGMP TR-FRET; 0% at EC30 CNP, 100% saturating CNP; activation, % at 10 µM; hit rate 0.11% among 370,000; AID 1920062;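 active = activation at 10 µM reaching about 35% in either raw or pattern-adjusted values, limit read from the data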
# Numbers without * were called inactive; x = not tested or not shown.
SMILES,NadD inh,Neddyl block,GC-A act,NPR2 activator
OCC1OC(n2cnc3c(NCc4ccccc4O)ncnc32)C(O)C1O (configuration not stated),-4.1,61.2*,0.0,5.2
COc1ccccc1-c1cc(C(F)(F)F)nc(S(=O)(=O)CCCC(=O)NCc2ccc(F)cc2)n1,-6.5,29.1,74.5*,12.2
COc1cc(OC)cc(-c2sc3ccc(OC)cc3c2C#CCO)c1,-6.2,-12.2,1.1,-9.0
c1nc(NCC2CC2)c2cc(-c3ccc4c(c3)OCO4)ccc2n1,x,x,7.4,15.0
C#CCN1CC(N(C)CCOC(=O)c2ccc(F)cc2)CS1(=O)=O (configuration not stated),x,x,-0.4,-3.1
O=C(CNC(=O)/C=C/c1ccco1)N=Nc1c(O)[nH]c2ccccc12,33.8*,-24.6,-10.7,-7.3
C[C@H](CO)N1C[C@H](C)[C@@H](CN(C)C(=O)NC2CCCCC2)OCc2cn(nn2)CCCC1=O,x,x,2.9,3.2
O=S(=O)(c1cccs1)N1CN(Cc2cccs2)c2nc3ccccc3nc21,1.7,40.9*,0.3,0.1
COc1cccc2c1C(=O)c1c(O)c3c(c(O)c1C2=O)CC(O)(C(=O)CO)CC3OC1CC(N(C)C)C(O)C(C)O1 (configuration not stated),33.0*,-33.6,5.5,-5.1
CCOC(=O)Cn1cc(CN2CCS(=O)(=O)N(Cc3ccccc3)C(C(=O)OC)C2)nn1 (configuration not stated),x,x,-0.6,1.0
COc1ccccc1NS(=O)(=O)c1cccc(C(=O)N/N=C/c2c(CO)cnc(C)c2O)c1,8.5,40.8*,2.4,0.2
Cc1ccc(NC(=O)OC2CC3CC2[C@H]2CCCCN2C3)cc1 (some centres not stated),x,x,-0.3,-1.5
COC(=O)C1CN(C2CCCC2)CCS(=O)(=O)N1Cc1cn(Cc2ccccc2)nn1 (configuration not stated),x,x,0.9,5.1
COc1cccc(CN(C)C(=O)[C@@H](Cc2ccccc2)NC(=O)[C@H]2O[C@@H](n3ccc(=O)[nH]c3=O)[C@H](O)[C@@H]2O)c1,x,x,2.4,-3.5
Cc1ccc(S(=O)(=O)Nc2c(NC3CCCCC3)c3ccccc3oc2=O)cc1C,6.4,40.8*,-4.5,1.9
CCOc1ccc(-n2c(C)cc(/C=C3/C(=N)N4C(=NC3=O)SN=C4S(C)(=O)=O)c2C)cc1,33.5*,x,-2.6,-2.7
COc1ccc(/C=C2\Sc3ccc(C(=O)NC4CC4)cc3N(C)C2=O)cc1OC,-6.4,-8.0,29.5,38.7*
CC(=O)Nc1ccc(Nc2nc(C)c([N+](=O)[O-])c(Nc3ccc(NC(C)=O)cc3)n2)cc1,0.3,-49.3,33.1,38.1*
Cc1cc(C)c2sc(N(CCCN(C)C)C(=O)c3ccc(S(=O)(=O)N4CCc5ccccc5C4)cc3)nc2c1,10.8,10.5,x,x
CC(=O)N1CCN(c2ccc(Nc3ncnc4c3oc3ccccc34)cc2)CC1,4.8,11.9,3.6,10.0
Fc1ccc(-c2cc(C(F)(F)F)n3ncnc3n2)cc1,-1.7,47.4*,-4.0,3.9
CCCCCCCCN1C(=O)[C@@H](CC(=O)NCC2CCCCC2)C[C@@]2(C(=O)OC)C1=C[C@H](C(C)(C)C)O[C@@H]2C,x,x,1.1,7.2
CCCNC(=O)c1ccc2c(=O)c(O)c(-c3ccc(C)cc3)[nH]c2c1,-1.2,x,25.6,-6.9
Cc1ccc(C(=O)N2CCN(c3ccc(N4CCOCC4)nn3)CC2)cc1,-7.9,60.7*,4.9,9.2
O=C(CNC(=O)Cc1ccccc1)N=Nc1c(O)[nH]c2ccccc12,-12.3,-30.0,-6.5,-0.3
SMILES,NadD inh,Neddyl block,GC-A act,NPR2 activator
CCCc1nn(C)c2c(=O)[nH]c(-c3cc(S(=O)(=O)N4CCN(C)CC4)ccc3OCC)nc12,-3.8,-8.9,51.8*,57.5*
Cc1ccc(-n2c(SCC(=O)NN=Cc3ccc(-c4ccccc4)cc3)nnc2-c2ccccc2)cc1,x,x,-9.7,-9.0
O=C(O)c1ccc(/C=N/n2cc(-c3ccccc3)[nH]c2=S)cc1,-0.7,-5.7,1.3,4.4
S=C(Nc1ccc2nc(-c3ccccn3)c(-c3ccccn3)nc2c1)N1CCCCC1,-5.1,42.3*,x,x
Fc1ccc2c(c1)C(c1ccc(N3CCOCC3)cc1)=NNC(c1cccs1)=N2,10.0,40.5*,x,x
CCCCCCCCN1C(=O)N2Cc3ccc(C)cc3C2CS1(=O)=O (configuration not stated),x,x,-1.3,10.1
CCOC(=O)[C@@]12CCCC=C1N(CCc1ccc(Cl)cc1)C(=O)[C@H]2CC(=O)NCc1cccs1,x,x,1.5,-0.9
C=CCn1c(Cc2cccs2)nnc1SCC(=O)Nc1ccc(C)cc1,x,x,-7.1,0.1
COc1ccc(/C=C2\Sc3ccc(C(=O)N4CCCC4)cc3N(C)C2=O)cc1OC,-1.0,7.7,x,x
O=C(Nc1cccc2nsnc12)c1ccc(F)cc1,7.4,34.6,15.7,-3.1
CC(=O)N1CCN(c2ccc(N3CCN(C(C)=O)[C@@H](C)C3)c(C)c2)[C@@H](C)C1,x,x,2.0,9.6
Cc1nn(-c2ccccc2)c(N2CCCC2)c1/C=N/NC(=O)c1cc2ccccc2cc1O,38.8*,x,5.0,-4.6
COc1ccccc1/C=C/C=N/NC(=O)c1ccccn1,4.8,-1.5,20.8,-3.9
CN1CC=C(c2ccccc2)N(c2ccc(Br)cc2)C1=O,x,x,3.3,-2.7
COc1ccc(NC(=O)N(C)C[C@@H]2OCCCC[C@@H](C)Oc3ccc(NS(C)(=O)=O)cc3C(=O)N([C@H](C)CO)C[C@@H]2C)cc1,x,x,2.5,0.5
O=S1(=O)N[C@@H](Cc2ccccc2)COc2cccc(N3CCCCC3)c21,x,x,2.0,1.2
CCOC(=O)CC(=O)CSc1ccc2nnc(-c3ccc(F)cc3)n2n1,5.6,40.4*,2.2,1.9
O=C(Nc1nc2cc3c(cc2s1)OCCO3)c1ccco1,-6.2,43.2*,-2.8,-1.1
Cc1cc(C)cc(C(=O)OCCN(C)C2CN(Cc3cn(Cc4cccc(F)c4)nn3)S(=O)(=O)C2)c1 (configuration not stated),x,x,-5.2,-5.2
CCOC1=CC2=C(C(=O)C(Cl)=CC2=O)[C@@H]2CN(S(=O)(=O)c3ccc(C)cc3)[C@@H](c3ccccc3)[C@H]12,37.3*,17.2,-11.3,-6.1
COc1cccc(N2CCN(c3ncnc4c3[nH]c3ccc(F)cc34)CC2C)c1 (configuration not stated),0.1,39.4*,-1.0,0.1
COC(=O)C1CN(C2CCCC2)CCS(=O)(=O)N1Cc1cn(Cc2ccc(F)cc2)nn1 (configuration not stated),x,x,-1.7,2.2
CCOC(=O)CN1CCC(c2cc(-c3ccc(Cl)cc3)n[nH]2)CC1,0.2,-6.1,62.0*,-5.0
O=C(COc1ccc(Cl)cc1Cl)NN1C(=O)C2C3C=CC([C@@H]2C1=O)C31CC1 (some centres not stated),-2.4,2.7,8.7,9.5
O=C1CC(c2ccco2)CC(O)=C1C=NCCN1CCNCC1 (configuration not stated),-1.4,-0.2,5.8,8.6
Oc1ccc(/C=N/Nc2ncnc3c2ncn3Cc2ccccc2)cc1O,38.8*,10.8,-1.2,5.1
